From PubChem BioAssay AID2314 (National Center for Advancing Translational Sciences (NCATS), 2010) come the findings set out here.

About 37,000 (12%) of roughly 300,000 compounds were called active. The entries come from a sample that favours actives as a whole. Unmarked numbers belong to inactive results. No stated cut-off is given here; in the data, active means max response mostly above about 13% (no sharp cut-off); inactive means mostly below about 14%.

This assay can be described thus: Cycloheximide Counterscreen for Small Molecule Inhibitors of Shiga Toxin. Further: read at 38.3 µM for the half of the compounds with a filed dose; 0% is about no effect. The conditions noted are these: cell reporter, cycloheximide protein synthesis inhibition counterscreen; active compounds read high. A general note: Counterscreens check selectivity or assay interference.
Consider `COc1ccc(CC(=O)Nc2c(C(N)=O)oc3ccccc23)cc1`, for which the max response is -1.28%.

Consider `CCC(NC(=O)C1CCCC1)c1ccc(C)cc1` (stereo not given), for which the max response is -1.61%. As to `C[C@H](NC(=O)C1CC(=O)N(c2ccc3c(c2)OCO3)C1)C(=O)NCc1ccco1` (stereo not given in full), the max response is 1.48%. The result for `O=C(NCCCN1CCOCC1)c1ccccc1NS(=O)(=O)c1ccc(Br)cc1` reads 2.08%; that for `O=C(NCCCn1ccnc1)c1ccccc1F`, 1.63%. As for `Cc1cc(NC(=O)CSc2nc(C(C)C)nc3sc4c(c23)CCC(C)C4)no1` (stereo not given), the max response is -1.25%. With `COc1ccc(S(=O)(=O)NC(C)C(=O)NCc2ccncc2)cc1Cl` (stereo not given), the max response is -5.01%.

Take `O=S(=O)(c1ccc(Cl)s1)N1CCC2(CC1)OCCO2`: the max response was 2.18%.

Regarding `CC(=O)N1c2ccc(S(=O)(=O)N3CCCC(C(=O)NCc4ccc(Cl)cc4)C3)cc2CC1C` (stereo not given), the max response was 10.9%. The result for `O=S(=O)(Nc1cccc(-n2cnnn2)c1)c1cnc(Cl)c(Cl)c1` reads 4.36%; that for `O=C(NCC1CCCO1)c1ccc2ccccc2n1` (stereo not given), 29.9% (active); that for `Cc1ccc(C)c(NC(=O)c2ccc(OC(=O)c3ccco3)cc2)c1`, 12.4%.

With `COc1cccc(CNS(=O)(=O)c2ccc3c(c2)CC(C)N3C(=O)C2CCC2)c1` (stereo not given), the max response was 8.91%. `O=C(COc1nsnc1N1CCOCC1)Nc1ccccc1Cl`: the max response was 8.06%. Under `Fc1ccc(Cl)cc1-c1nc(Nc2ccncc2)c2nccnc2n1` stands 1.12%; under `COc1cccc(Cn2cc(/C=N/NC(=O)c3cc(O)cc(O)c3)c3ccccc32)c1`, 7.8%; under `COC(=O)c1ccc(NC(=O)Nc2ccc(C)cc2)cc1`, 25.1% (active). Consider `O=C(COc1cccc(-n2cnnn2)c1)NCCC1=CCCCC1`, for which the max response is 0.68%.

Consider `Cc1ccc(-n2ncc3c2CCCC3NC(=O)c2cnccn2)cc1C` (stereo not given), for which the max response is 9.44%. Under `C/C(=N/NC(=O)c1cc(Cl)ccc1O)C12CC3CC(CC(C3)C1)C2` stands 18.4%; under `CCCc1nc(-c2cc3cc(C)ccc3[nH]c2=O)no1`, 2.4%; under `COc1ccc(OC)c(/C=C/C(=O)OCC(=O)Nc2ccc3c(c2)OCCO3)c1`, 4.24%.

For `O=C(N=C1SC2CS(=O)(=O)CC2N1c1cc(Cl)ccc1Cl)C1CC1` (stereo not given), the max response is 8.54%. Under `CCSCc1nc(N)nc(NCCc2ccccc2)n1` stands 12.6%; under `CN1CCN(C(=O)/C(=C\c2cccs2)NC(=O)c2cccs2)CC1`, 8.48%; under `CC(=O)N1CCC(N(C(=O)Nc2ccc(Cl)cc2)C(C)C)CC1`, 9.65% (active).

As for `COc1ccc(NC(=O)C2CCN(S(=O)(=O)c3ccc4[nH]c(=O)oc4c3)CC2)c(OC)c1`, the max response was -1.11%. `CC(C)COP(=O)(c1ccc(N(C)C)cc1)C(Nc1ccccc1)c1cccnc1` (stereo not given): the max response is -7.16%.

`COc1ccc(-c2noc(CCCC(=O)NC3CCCC3)n2)cc1OC`: the max response was 3.35%. The result for `O=C(NCCS(=O)(=O)N1CCN(c2ccccc2F)CC1)c1ccc(Br)o1` reads 8.75%. The result for `O=C(CN(c1cc(C(F)(F)F)ccc1Cl)S(=O)(=O)c1ccccc1)NCc1cccnc1` reads -4.73%; that for `O=C1c2ccccc2C2=Nc3ccccc3SC(c3ccccc3F)C12` (stereo not given), 9.05%; that for `COc1ccc2oc(-c3cccc(NC(=O)CSc4ccc(Cl)cc4)c3)nc2c1`, 14.3% (active).

As for `Cc1ccccc1CN1C[C@@H]2C[C@@H](c3cn(C)nc3-c3ccccc3)N3CCC[C@@]23C1=O`, the max response was -1.2%. The result for `O=C(CN1CCCCCC1)Nc1ccc(Cl)cc1F` reads 8.65%; that for `Cc1ccc(C2=Nc3c(ccc4ccccc34)C(c3ccncc3)=NN2)cc1`, 1.6%; that for `COc1ccc(NC(=O)CSc2nc(SC)ns2)c(OC)c1`, 42.1% (active).

Take `COc1ccc([N+](=O)[O-])cc1C1NN=C(c2cccc3ccccc23)S1` (stereo not given): the max response is -2.19%.

Consider `Cc1ccc(Nc2nc(CSc3nnc(-c4ccncc4)n3-c3ccccc3C)cs2)cc1`, for which the max response was 6.52%. Consider `CNC(=O)c1ccsc1NC(=O)c1ccc(S(=O)(=O)N2CCc3ccccc32)cc1`, for which the max response is -2.6%. Consider `CCc1ccc(NC(=O)c2ccc(Cn3cc([N+](=O)[O-])cn3)cc2)cc1`, for which the max response was 26.2% (active). Under `Cc1cccc(OCC(O)CN2CCN(CCN3C(=O)c4cccc5cccc(c45)C3=O)CC2)c1C` (stereo not given) stands -8.1%; under `CCOC(=O)c1c(NC(=O)CSc2nccc(=O)[nH]2)sc(C)c1C`, -2.23%; under `O=C1NC(c2ccncc2)Nc2sc3c(c21)CCCC3` (stereo not given), 26.5% (active). As to `Nc1scc(-c2ccncc2)c1Cl`, the max response is 26% (active). The result for `Cn1ccnc1SCC(=O)Nc1ccc2c(c1)OCCO2` reads 18%; that for `COc1cccc(/C=C(/CC(=O)Nc2ccc(N3CCOCC3)cc2)c2nc3ccccc3s2)c1`, 50.5% (active); that for `CCCC(C)c1nnc(NC(=O)C2CC(=O)N(c3ccc(OCC)cc3)C2)s1` (stereo not given), -2.49%. Consider `Cc1csc(NC(=O)CSc2nnc(-c3cccnc3)o2)n1`, for which the max response was -7.35%. As for `COc1cc(/C=C/C(=O)O)cc(S(=O)(=O)Nc2ccccc2SC)c1OC`, the max response is -2.09%. Take `O=C(CN1CCOCC1)N1CCCc2c1c(=O)oc1ccc(OCc3ccccc3)cc21`: the max response is -7.12%. The result for `Cc1ccc(OCC(=O)c2cc(C)n(Cc3ccco3)c2C)c([N+](=O)[O-])n1` reads 43.4% (active); that for `CSCCC(=O)N1CCCC(CNC(=O)c2ccccc2Cl)C1` (stereo not given), -3.24%; that for `COc1ccc(NC(=O)NNC(=O)COc2cc(C)c(Cl)c(C)c2)c(OC)c1`, 0.264%. On to `CC(Oc1ccc(Cl)cc1Cl)C(=O)/C=C/N(C)C` (stereo not given), for which the max response is 2.24%. Under `Cc1cccc(NC(=O)Nc2ccc3c(c2)OCO3)n1` stands 45.7% (active); under `CCN1CCN(c2ccc(NC(=O)c3cnccn3)cc2)CC1`, 26% (active); under `Cc1cccc(-n2ncc(Cl)c(Cl)c2=O)c1`, -10%. Under `CC(C)CNC(=O)C(=O)NCC(c1ccc2c(c1)OCO2)N1CCOCC1` (stereo not given) stands -4.38%; under `CC1CC(C)CN(CCC(=O)Nc2ccc3c(c2)CCC3)C1` (stereo not given), -6.42%. The result for `Cc1ccc(O)c(NC(=O)c2cc(-c3ccco3)on2)c1` reads 17.2% (active).

Take `CN(C(=O)CC1C(=O)NCCN1Cc1ccc(F)cc1Cl)C1CCCCC1` (stereo not given): the max response was -2.54%. As to `Cc1ccc(CNC(=O)CC2Sc3ccccc3NC2=O)cc1` (stereo not given), the max response was -1.23%. In the case of `NC(=O)CSc1nnc(NC(=O)c2ccc(Br)o2)s1`, the max response is 27.9%. The result for `COC(=O)CSc1nc2c(c(C3CC=CCC3)c1C#N)CCC2` (stereo not given) reads -1.01%; that for `CC(=O)c1sc2nc(SCC(=O)N3CCCCC3)[nH]c(=O)c2c1C`, -3.21%. `CCOC(=O)COc1nc(C)cc(C(F)(F)F)c1C#N`: the max response is -3.74%.

For `C/C(=N\Nc1nc2ccccc2[nH]1)c1cccs1`, the max response was 36.7% (active). Take `Cc1noc(C)c1CSc1nc2cc(S(=O)(=O)N3CCOCC3)ccc2o1`: the max response is -1.38%.

Regarding `COc1ccc(CCNC(=S)N2CCN(S(=O)(=O)c3ccc(Cl)cc3)CC2)cc1`, the max response was -4.46%. `CCC(=O)Nc1ccc(C(=O)Nc2ccc3c(c2)C(=O)N(CC2CCCO2)C3=O)cc1` (stereo not given): the max response was -2.89%.

Turning to `CC(C)Cc1ccc(C(C)C(=N)N)cc1` (stereo not given), the max response is -2.08%. Under `Cc1nc([N+](=O)[O-])nn1C12CC3CC(CC(Br)(C3)C1)C2` stands 15.4%; under `Cc1ccc2nc(-c3ccc(Br)cc3)cn2c1`, 17.6% (active); under `CC(=O)Nc1ccc(-c2csc(NC(=O)Nc3ccccc3)n2)cc1`, 10.8%. In the case of `CC(C)N(C(=O)c1ccc(-c2ccccc2F)cc1)C(C)C`, the max response was -2.02%. Under `FC(F)(F)c1nc2ccccc2nc1N/N=C/c1ccc(Cl)cc1` stands -0.973%; under `COCCNC(=O)CN(Cc1ccco1)C(=O)CCC(=O)Nc1nccs1`, -7.71%; under `COc1ccccc1N1CCN(C(=O)CCS(=O)(=O)c2ccc3c(c2)NC(=O)C(C)S3)CC1` (stereo not given), 18.6%. Turning to `C=C(C)c1cccc(C(C)(C)NC(=O)NC2CCCC2)c1`, the max response was -2.37%. Turning to `Cc1cccc(-n2nc3c(c2NC(=O)c2cc4ccccc4o2)CS(=O)(=O)C3)c1`, the max response is -5.35%. Take `O=C(CN1CCN(c2ccccc2)CC1)Nc1ccc(F)cc1`: the max response was 0.655%. Consider `O=C(NCCC1=CCCCC1)c1ccc(Cl)c([N+](=O)[O-])c1`, for which the max response was 39.2% (active). As for `Cn1c(=O)c([N+](=O)[O-])c(Oc2ccccc2)c2ccccc21`, the max response was -2.35%. For the molecule `COc1cccc(NC(=O)c2cc(S(=O)(=O)N3CCc4ccccc43)cn2C)c1`, the max response is -2.59%. In the case of `CCn1c(SCC(=O)Nc2ccc(S(=O)(=O)Nc3onc(C)c3C)cc2)nnc1-c1ccccc1`, the max response was 5.03%.

As to `COc1cccc2sc(N(CCCN(C)C)C(=O)CCS(=O)(=O)c3ccccc3)nc12`, the max response is 11.6%. The result for `O=C(CSc1nnc(-c2ccco2)n1CC1CCCO1)c1ccccc1` (stereo not given) reads 8.39%; that for `CC(C)CCNC(=O)Cn1c(=O)oc2cc(S(=O)(=O)N3CC(C)CC(C)C3)ccc21` (stereo not given), -7.3%; that for `O=C(CSc1nnnn1-c1ccc2c(c1)CCC2)Nc1ccc2c(c1)OCCO2`, 22.4% (active). The result for `CC(C)(C)NC(=O)c1cccc(NC(=O)Cc2ccc(Br)cc2)c1` reads -3.99%; that for `CCOC(=O)C1(Cc2cccc(OC)c2)CCN(C(C)COC)CC1` (stereo not given), 12.7%; that for `Nc1nnc(SCC(=O)Nc2ccc3nc(SCC(=O)Nc4ccccc4)sc3c2)s1`, 33.9% (active). Consider `COc1ccc(CN2CCNC(=O)C2CC(=O)NCc2cn[nH]c2-c2ccccc2)c(F)c1` (stereo not given), for which the max response is -3.59%. Under `CC(=C/c1ccccc1)/C=N/NC(=O)c1cc(C)oc1C` stands 34.8% (active).
